Assay outcomes: PubChem, National Center for Advancing Translational Sciences (NCATS)
Shown are actives, neighbours in structure and some others; about 19% of the full set was active somewhere.
TDP1 block = qHTS Assay for Inhibitors of Tyrosyl-DNA Phosphodiesterase (TDP1) | Tyrosyl-DNA phosphodiesterase 1 (Homo sapiens), Q9NUW8 | recombinant TDP1, AlphaScreen DNA substrate cleavage | Potency, µM (titrated, usually from 130 µM), usual class: inhibitors | 0.28% of 350,000 active | AID 485290, 2010; note: nearly all actives have a fitted effect of over 40% in size
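Enzyme-compound mixtures sat 15 min at room temperature, followed by a 5 min reaction with 15 nM final substrate and 10 min with AlphaScreen beads. Recombinant human Tdp1 was used at 1 nM final.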
Gal4-VP16 FLuc = VP16 counterscreen qHTS for inhibitors of ROR gamma transcriptional activity. Drosophila S2 Gal4-VP16 UAS-luciferase, luminescence, 20 h. Potency, µM (top dose mostly 53.6 µM), usual class: inhibitors. 3.5% of 310,000 active. AID 2546, 2010;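 note: Gal4-VP16 expression switched on by copper sulfate through the metallothionein promoter; nearly all actives have a fitted effect of over 50% in size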
TDP1 cell CPT = qHTS for Inhibitors of human tyrosyl-DNA phosphodiesterase 1 (TDP1): qHTS in cells in presence of CPT | Potency, µM (top dose mostly 46.2 µM), most hits filed as inhibitors | AID 686979, 2013 | chicken DT40 Tdp1-/-;hTDP1 cells + 20 nM CPT, ATP luminescence, 48 h | 12% of 420,000 active; note: nearly all actives have a fitted effect of over 55% in size
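Cell growth measured by CellTiter-Glo luminescence after a minimum 48 h, 37 C compound exposure with 20 nM CPT in Tdp1-knockout DT40 cells stably expressing hTDP1, seeded 400/well; qHTS titration format.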
RORgamma inh = qHTS for inhibitors of ROR gamma transcriptional activity. Potency, µM (titrated, usually from 53.6 µM), most hits filed as inhibitors. 5.4% of 310,000 active. AID 2551, 2010. Drosophila S2 Gal4-RORgamma UAS-luciferase reporter, 20 h; note: nearly all actives have a fitted effect of over 60% in size
Target sequence (P51450 whole entry, looked up, the tested form may be a part): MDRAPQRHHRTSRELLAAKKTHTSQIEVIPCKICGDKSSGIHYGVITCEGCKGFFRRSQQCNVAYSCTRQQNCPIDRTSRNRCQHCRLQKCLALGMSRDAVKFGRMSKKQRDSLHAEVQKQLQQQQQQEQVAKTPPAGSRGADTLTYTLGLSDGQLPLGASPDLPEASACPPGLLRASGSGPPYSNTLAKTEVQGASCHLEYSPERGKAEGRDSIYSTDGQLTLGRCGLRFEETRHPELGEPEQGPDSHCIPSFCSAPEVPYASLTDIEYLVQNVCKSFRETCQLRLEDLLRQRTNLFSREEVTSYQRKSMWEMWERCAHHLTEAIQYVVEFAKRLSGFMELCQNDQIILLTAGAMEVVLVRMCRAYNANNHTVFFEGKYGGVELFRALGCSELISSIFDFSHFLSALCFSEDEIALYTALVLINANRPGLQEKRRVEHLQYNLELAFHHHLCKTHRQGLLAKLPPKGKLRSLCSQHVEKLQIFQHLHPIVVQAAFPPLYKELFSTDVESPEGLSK
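Luciferase reporter read in Schneider cells carrying Gal4-RORγ (mouse) and UAS-Photinus luciferase; cells given compound 1 h before 700 uM copper sulfate induction, then incubated 20 h at ambient temperature.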
DT40 TDP1 no CPT = qHTS for Inhibitors of human tyrosyl-DNA phosphodiesterase 1 (TDP1): qHTS in cells in absence of CPT; AID 686978, 2013; 15% of 420,000 active; Potency, µM (doses to about 46.2 µM), most hits filed as inhibitors; DT40 Tdp1-/- hTDP1 cells, no CPT, ATP luminescence, 48 h; note: nearly all actives have a fitted effect of over 55% in size
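No-CPT arm: Tdp1-/-;hTDP1 DT40 cells (400/well) plus compounds, incubated ≥48 hr at 37 °C. Readout CellTiter-Glo luminescence.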
Hits are given with their value; – = inactive; ? = inconclusive; · = not tested or not shown; [ ] = remark or other dose. Calls come from the whole dose curve; as a rule, active = well fitted curve in the direction sought with a large enough effect; inconclusive = small, poorly fitted or top-dose-only effect, or another doubt; inactive = no such curve, though single readings can be large; an effect the other way counts as inactive or inconclusive.

SMILES	TDP1 block	Gal4-VP16 FLuc	TDP1 cell CPT	RORgamma inh	DT40 TDP1 no CPT
O=C(COc1ccc2c3c(c(=O)oc2c1)CCC3)N1CCCCC1	·	?	–	–	–
CCN(CC)C(=O)c1nn(-c2ccccc2)c2c1C1CCC2(C)C1(C)C (stereo not given)	–	–	23µM	–	16µM
COc1cccc(CN(C(=O)c2cc3ccccc3oc2=O)C2CC2)c1	–	–	?	?	?
C[C@H](CO)N1C[C@H](C)[C@@H](CN(C)Cc2ccncc2)Oc2c(NC(=O)CCCCCC(=O)Nc3ccccc3N)cccc2C1=O	–	·	?	·	23.1µM
CCOC(=O)/C(C#N)=C/c1cn(CCC(=O)O)nc1-c1ccc(F)cc1	–	–	–	–	–
O=C(COC(=O)Cc1ccc(Br)cc1)NCc1ccccc1	·	·	–	·	–
COc1cccc(NC(=O)CSc2nnc(-c3cc(C)n(-c4ccccc4)c3C)o2)c1	–	11.2µM	?	10µM	?
COc1ccc(-c2nsc(NC(=O)COc3ccccc3OC)n2)cc1	–	·	–	·	–
Cc1cc(C)c2c3c(sc2n1)C(=O)N(c1ccccc1)CC(=O)N3	–	–	–	–	–
Cc1cc(C)nc(SCC(=O)Nc2nc(-c3ccccc3)c(-c3ccccc3)o2)n1	–	20µM	?	11µM	23µM
Cc1ccccc1-c1noc(-c2ccccc2C(=O)NCc2ccco2)n1	–	–	?	–	18µM
CCn1c(=O)c([N+](=O)[O-])c(Cl)c2ccccc21	–	8.9µM	2.9µM	7.9µM	2.6µM
CCc1ccc(NC(=O)CSC2=Nc3ccccc3C3=NC(CC(=O)NCc4ccc5c(c4)OCO5)C(=O)N23)cc1 (stereo not given)	–	·	?	·	23.1µM
O=C(Nc1cccnc1)c1ccc(-c2cc(Cl)ccc2Cl)o1	–	–[10 µM]	?	–	21µM
COc1ccc(-c2cc(=O)oc3c4c(ccc23)OCN(Cc2cccc(OC)c2)C4)cc1	–	·	10µM	·	16µM
CN1CCN(NC(=O)CN(C)S(=O)(=O)c2cc(Cl)ccc2Cl)CC1	–	–	–	–	–
COC(=O)CN1C(=O)[C@H]2[C@@H](C3CC3)N3C(=O)CN(CCO)C(=O)[C@@]3(Cc3ccccc3)[C@H]2C1=O	·	–	–	–	–
N#Cc1c(-c2ccccc2)nc2n(-c3ccccc3)nc(C(=O)Nc3ccccc3)n2c1=O	–	–	?	–	7.31µM
CC1CCCN(C(=O)CCS(=O)(=O)Cc2ccccc2)C1 (stereo not given)	–	–	–	–	–
CS(=O)(=O)NCCSCc1ccc(Cl)cc1	–	–	–	–	–
COc1ccc(NC(=O)Nc2cccc(C(F)(F)F)c2)cn1	–	–	?	–	21µM
COC(=O)c1ccc(Nc2nc(-c3ccccc3Cl)nc3ccccc23)cc1	–[12.3 µM]	·	?	·	16µM
Cc1c(Cl)sn(-c2ccc(Cl)cc2)c1=O	–	2.8µM	0.26µM	1.6µM	0.026µM
Cc1ccccc1NC(=O)c1sc2nc(-c3cc4ccccc4oc3=O)[nH]c(=O)c2c1C	–	·	8.2µM	·	?
Cc1[nH]n(-c2ccccc2)c(=O)c1/C=N/O	–	3.5µM	–	2.5µM	–
SMILES	TDP1 block	Gal4-VP16 FLuc	TDP1 cell CPT	RORgamma inh	DT40 TDP1 no CPT
CCCC(=O)NC(Nc1cc(C(F)(F)F)ccc1Cl)C(Cl)(Cl)Cl (stereo not given)	–	10µM	18µM	?	18µM
O=c1c2cc([N+](=O)[O-])ccc2nc(CN2CCN(c3ccccn3)CC2)n1-c1ccccc1F	–	–	?	–	15µM
COc1ccc(N2CCN(C(=O)CCCN3C(=O)c4cccc5cccc(c45)C3=O)CC2)cc1	–	–	?	–	16µM
O=C(CSc1nccc(-c2cccs2)n1)Nc1ccc(F)c(Cl)c1	–	–	–	–	?
Cc1ccccc1-c1nc(C#N)c(N2CCC(C)CC2)o1	·	–	–	–	–
O=C(NC(CO)(CO)CO)[C@@H]1CCCN1S(=O)(=O)c1cccc2cccnc12	–	·	–	·	–
CCN(c1ccccc1)C(CNS(=O)(=O)c1ccccc1)c1ccccc1 (stereo not given)	–	·	18.4µM	·	?
COc1ccc(Cn2nnnc2CN(Cc2cc3ccc(C)cc3[nH]c2=O)C2CCCC2)cc1	–	–	9.2µM	–	13µM
CN(C)S(=O)(=O)c1ccc(C(=O)Nc2nnc(SCc3ccccc3)s2)cc1	–	–	–	–	–
COc1ccc(Nc2cc(C(=O)NCCc3ccccc3)c3ccccc3n2)cc1OC	–	·	–	·	–
O=C1CCSC2(C(=O)N(Cc3ccc(F)cc3)c3ccccc32)N1c1ccccc1 (stereo not given)	–	·	7.31µM	·	8.2µM
O=S(=O)(c1ccc(Cl)s1)N1CCN(Cc2ccccc2)CC1	–	·	?	–[0.365 µM]	16µM
Cc1n[nH]c(=O)c2ccccc12	–	–	–	–	–
CCOc1ccc(C(=O)Nc2ccccc2-c2ccccc2)cc1Cl	–	–	–	–	?
CC(C)(C)C(=O)Nc1ccc(N=Nc2ccccc2)cc1	–	–	–	–	–
CC(=O)N1N=C(c2cccc(NS(C)(=O)=O)c2)CC1c1cccs1 (stereo not given)	–	–	–	–	–
Nc1nc(-c2ccccc2)cs1	–	–	–	–	–
O=C(O)CNC(=S)N(Cc1ccccc1)Cc1ccccc1F	–	–	–	–	–
O=C(Oc1oc(-c2ccco2)nc1C=Nc1ccccc1)c1ccoc1	–	–	5.2µM	–	12µM
C#CC1(NC(=O)NS(=O)(=O)c2ccc(C)cc2)CCCCC1	·	–	–	–	–
Cc1ccc(N=Cc2nc(-c3ccco3)oc2O)cc1	–	–	–	–	?
COc1cccc(C(=O)NC(c2ccc(Cl)cc2)c2cc(Cl)c3cccnc3c2O)c1 (stereo not given)	–	·	8.2µM	·	5.8µM
C=Cc1ccc(CC2(C)C(=O)Nc3ccc(-c4cccnc4)cc32)cc1 (stereo not given)	·	·	?	·	4.6µM
